Records with an inconclusive call do not appear. The source made the active and inactive calls. Calls come from the whole dose curve.
Experiments:
[1] = biological target: Acetylcholinesterase (Homo sapiens) (UniProt P22303); test: Acetylcholinesterase (AChE) small molecule antagonists: colormetric cell-based qHTS assay (AID 1347395); note: nearly all actives have a fitted effect of over 30% in size
In short: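 Neuroblastoma line SH-SY5Y supplied the enzyme; cells were preincubated with compound for 30 min at 37 C and 5% CO2. Acetylthiocholine with DTNB was then added for 90 min at 37 C, and thiocholine was measured by colour.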

[2] = biological target: Acetylcholinesterase (Homo sapiens) (UniProt P22303); test: Acetylcholinesterase (AChE) small molecule antagonists: enzyme-based qHTS assay (AID 1347397); conditions: Potency: AChE enzyme activity inhibition; outcome: AChE enzyme activity inhibition; note: nearly all actives have a fitted effect of over 55% in size
In short: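 Compound or DMSO vehicle was pin-transferred onto recombinant human AChE (50 mU/mL as dispensed) and left 30 min at room temperature. Acetylthiocholine with DTNB then started the reaction, read colorimetrically 10 min later.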

[3] = biological target: Acetylcholinesterase (Homo sapiens) (UniProt P22303); test: Acetylcholinesterase (AChE) small molecule antagonists: enzyme-based qHTS assay with human liver microsomes (AID 1347399); conditions: Potency: qHTS inhibition; outcome: qHTS inhibition; note: nearly all actives have a fitted effect of over 60% in size
In short: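 Recombinant human AChE (50 mU/mL in the enzyme mix) and human liver microsomes (0.25 mg/mL final) were preincubated with compound and NADPH (0.25 mg/mL final) for 30 min at 37 C. Acetylthiocholine/DTNB was then added; thiocholine was read colorimetrically after 10 min at room temperature.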
% is set by controls: 0 for no effect and ±100 for the full control effect.

Acetylcholinesterase (Homo sapiens), sequence (P22303 whole entry, looked up): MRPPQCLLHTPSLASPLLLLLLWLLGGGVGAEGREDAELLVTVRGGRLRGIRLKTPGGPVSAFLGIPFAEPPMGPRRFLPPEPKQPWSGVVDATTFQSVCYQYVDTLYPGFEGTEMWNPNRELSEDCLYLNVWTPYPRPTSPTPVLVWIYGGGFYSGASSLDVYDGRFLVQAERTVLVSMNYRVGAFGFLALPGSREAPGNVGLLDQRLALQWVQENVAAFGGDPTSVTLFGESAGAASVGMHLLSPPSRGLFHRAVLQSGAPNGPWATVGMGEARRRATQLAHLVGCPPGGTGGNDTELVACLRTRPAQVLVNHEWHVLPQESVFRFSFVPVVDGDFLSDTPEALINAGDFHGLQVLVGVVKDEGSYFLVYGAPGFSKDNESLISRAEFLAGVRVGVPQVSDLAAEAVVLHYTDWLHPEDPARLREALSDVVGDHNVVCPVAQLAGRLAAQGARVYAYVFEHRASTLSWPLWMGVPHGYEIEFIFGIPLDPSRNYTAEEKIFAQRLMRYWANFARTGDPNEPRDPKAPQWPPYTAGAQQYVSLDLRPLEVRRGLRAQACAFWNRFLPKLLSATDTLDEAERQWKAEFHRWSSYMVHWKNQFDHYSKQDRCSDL

O=C(Nc1ccc2c(O)c(N=Nc3ccc(N=Nc4ccc(S(=O)(=O)O)cc4)cc3)c(S(=O)(=O)O)cc2c1)c1ccccc1
inactive: Potency [1] | Potency [2] | Potency [3]

CCCCN1C=CN(C)C1
inactive: activity, negative = inhibition [1] 0.291% [at 23.6 µM] | activity change, negative = inhibition [2] 1.48% [at 23.6 µM] | activity change, negative = inhibition [3] 0.0718% [at 23.6 µM]

CN1CCN(Cc2cc(-c3ccc4[nH]c(=O)oc4c3)co2)[C@@H](c2ccc(F)cc2)C1
inactive: Potency [1] | Potency [2] | Potency [3]

CCC(C)(C)C(=O)O
inactive: Potency [1] | Potency [2] | Potency [3]
